# Laboratory results published in PubChem BioAssay (NCI).
# This is part of a sample that, as a whole, favours compounds with a hit. Of some 79,000 tested, about 15% had one in any assay. Values without a mark were called inactive. Activity calls are given as the source filed them. Cut-off read from the data, not from the text of the source: active = growth inhibition above about 70%; inactive = the rest.
# Columns and labels:
# [1] = NCI Yeast Anticancer Drug Screen. Data for the rad52 strain (AID 147);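 note: 0% = growth of vehicle-treated control cultures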; details: S. cerevisiae rad52 mutant growth inhibition, stronger effect = higher value
# In short: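 Growth of repair-deficient yeast cells was compared between compound-treated and vehicle-treated cultures to give percent inhibition.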
# [2] = NCI Yeast Anticancer Drug Screen. Data for the wt1 strain (AID 149);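 note: 0% = growth of vehicle-treated wt1 cultures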; details: S. cerevisiae wt1 strain (SPY 50644) growth inhibition, stronger effect = higher value
# In short: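 Measured: growth of wt1 yeast under compound versus vehicle treatment, reported as inhibition.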
# [3] = NCI Yeast Anticancer Drug Screen. Data for the rad50EPP+ strain (AID 151);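 note: 0% = growth of vehicle-treated control cultures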; details: S. cerevisiae rad50 mutant strain, stronger effect = higher value
# In short: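 Measured: growth inhibition of rad50EPP+ yeast. Reference: vehicle-treated controls. Screen uses strains with defined genetic alterations in DNA damage repair or cell cycle control.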
# [4] = NCI Yeast Anticancer Drug Screen. Data for the mgt1 strain (AID 153); details: S. cerevisiae mgt1 mutant growth inhibition, stronger effect = higher value
# In short: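 Compounds were applied to mgt1 mutant yeast, and growth was then compared against vehicle-treated control cultures to give percent inhibition.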
# [5] = NCI Yeast Anticancer Drug Screen. Data for the rad50 strain (AID 155);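 note: 0% = growth of vehicle-only cultures of the same strain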; details: S. cerevisiae rad50 strain growth inhibition, stronger effect = higher value
# In short: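 Growth of the mutant yeast was measured after compound exposure and referenced to vehicle-treated cultures.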
# [6] = NCI Yeast Anticancer Drug Screen. Data for the mec2-1 strain (AID 157); details: S. cerevisiae mec2-1 strain, stronger effect = higher value
# In short: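 Compounds were applied to mec2-1 yeast cells. Their growth was then compared with that of vehicle-treated cultures to give growth inhibition.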
# [7] = NCI Yeast Anticancer Drug Screen. Data for the rad14 strain (AID 159);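 note: 0% = growth of vehicle-treated control cultures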; details: S. cerevisiae rad14 strain growth inhibition, stronger effect = higher value
# In short: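 Here, inhibition of yeast growth was measured after compound exposure, using a strain with a genetic defect in DNA damage repair and vehicle-treated cultures as the reference.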
# [8] = NCI Yeast Anticancer Drug Screen. Data for the sgs1 mgt1 strain (AID 161);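 note: 0% = growth of cultures given vehicle only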; details: S. cerevisiae sgs1 mgt1 strain, stronger effect = higher value
# In short: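 Compounds are added to genetically altered yeast, and growth is compared with cultures given vehicle alone to give percent inhibition.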
# [9] = NCI Yeast Anticancer Drug Screen. Data for the CLN2oe strain (AID 163);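 note: 0% = growth of vehicle-only control cultures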; details: S. cerevisiae CLN2oe strain, stronger effect = higher value
# In short: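 Cells of an engineered yeast line with disturbed cell-cycle regulation are treated with compound. Inhibition of growth is then calculated relative to the vehicle-treated reference.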
# [10] = NCI Yeast Anticancer Drug Screen. Data for the cln2 rad14 strain (AID 165);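 note: 0% = growth equal to vehicle treated cultures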; details: S. cerevisiae cln2 rad14 strain, stronger effect = higher value
# In short: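 Strain: cln2 rad14 yeast, altered in cell cycle control and DNA damage repair. Read-out: growth inhibition vs vehicle.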
# [11] = NCI Yeast Anticancer Drug Screen. Data for the bub3 strain (AID 167); details: S. cerevisiae bub3 mutant strain, stronger effect = higher value
# In short: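 Whole-cell yeast assay. The mutant strain was incubated with compounds, and growth inhibition was determined by comparison with vehicle-treated cells.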
# [12] = NCI Yeast Anticancer Drug Screen. Data for the wt2 strain (AID 169);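 note: 0% = growth of vehicle-treated yeast cultures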; details: S. cerevisiae wt2 strain growth inhibition, stronger effect = higher value
# In short: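 Growth of compound-treated yeast is measured and expressed as inhibition relative to vehicle-only controls.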
# [13] = NCI Yeast Anticancer Drug Screen. Data for the mlh1 strain (AID 171);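 note: 0% = growth of vehicle-treated control cultures of the same strain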; details: S. cerevisiae mlh1 strain growth inhibition, stronger effect = higher value
# In short: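 Test agents were incubated with yeast bearing a defined DNA damage repair or cell cycle control alteration; values are growth inhibition normalised to vehicle-treated cultures.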
# [14] = NCI Yeast Anticancer Drug Screen. Data for the sgs1 strain (AID 173);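 note: 0% = growth of vehicle-only control cultures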; details: S. cerevisiae sgs1 mutant, stronger effect = higher value
# In short: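 Strain with an altered DNA repair or cell cycle pathway exposed to compound. Growth then measured. Value = inhibition versus vehicle control.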
# [15] = NCI Yeast Anticancer Drug Screen. Data for the mlh1 rad18 strain (AID 175); details: S. cerevisiae mlh1 rad18 strain growth inhibition, stronger effect = higher value
# In short: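 A repair-deficient yeast strain is exposed to test compound, and growth is scored relative to vehicle-treated controls.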
# [16] = NCI Yeast Anticancer Drug Screen. Data for the rad18 strain (AID 177); details: S. cerevisiae rad18 mutant growth inhibition, stronger effect = higher value
# In short: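 DNA-repair-defective yeast; compound treatment; growth inhibition scored against vehicle.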
# [17] = at 5.0 µM (retest, dose inferred, filed as 0.5)
# [18] = at 50.0 µM (retest, dose inferred, filed as 5.0)
compound,measurement,setting,value
CC[C@@]1(OC(=O)CN(C)C)C(=O)OCc2c1cc1n(c2=O)Cc2cc3c(N)cccc3nc2-1,growth inhibition,[1]; at 1.2 µM,53%
same,growth inhibition,[1]; at 3.7 µM,75% (active)
same,growth inhibition,[1]; at 11.0 µM,88% (active)
same,growth inhibition,[1]; at 33.0 µM,93% (active)
same,growth inhibition,[1]; at 100.0 µM,95% (active)
same,growth inhibition,[2]; at 1.2 µM,0%
same,growth inhibition,[2]; at 3.7 µM,-2%
same,growth inhibition,[2]; at 11.0 µM,-1%
same,growth inhibition,[2]; at 33.0 µM,6%
same,growth inhibition,[2]; at 100.0 µM,25%
same,growth inhibition,[3]; at 1.2 µM,7%
same,growth inhibition,[3]; at 3.7 µM,22%
same,growth inhibition,[3]; at 11.0 µM,55%
same,growth inhibition,[3]; at 33.0 µM,77% (active)
same,growth inhibition,[3]; at 100.0 µM,87% (active)
same,growth inhibition,[4]; at 1.2 µM,-2%
same,growth inhibition,[4]; at 3.7 µM,0%
same,growth inhibition,[4]; at 11.0 µM,2%
same,growth inhibition,[4]; at 33.0 µM,20%
same,growth inhibition,[4]; at 100.0 µM,39%
same,growth inhibition,[5]; at 1.2 µM,68%
same,growth inhibition,[5]; at 3.7 µM,82% (active)
same,growth inhibition,[5]; [17],90% (active)
same,growth inhibition,[5]; at 11.0 µM,91% (active)
same,growth inhibition,[5]; at 33.0 µM,94% (active)
same,growth inhibition,[5]; [18],90% (active)
same,growth inhibition,[5]; at 50.0 µM,-17.9%
same,growth inhibition,[5]; at 100.0 µM,95% (active)
same,growth inhibition,[6]; at 1.2 µM,0%
same,growth inhibition,[6]; at 3.7 µM,8%
same,growth inhibition,[6]; [17],22%
same,growth inhibition,[6]; at 11.0 µM,46%
same,growth inhibition,[6]; at 33.0 µM,88% (active)
same,growth inhibition,[6]; [18],22%
same,growth inhibition,[6]; at 50.0 µM,58.4%
same,growth inhibition,[6]; at 100.0 µM,96% (active)
same,growth inhibition,[7]; at 1.2 µM,2%
same,growth inhibition,[7]; at 3.7 µM,0%
same,growth inhibition,[7]; at 11.0 µM,4%
same,growth inhibition,[7]; at 33.0 µM,19%
same,growth inhibition,[7]; at 100.0 µM,51%
same,growth inhibition,[8]; [17],14%
same,growth inhibition,[8]; [18],14%
same,growth inhibition,[8]; at 50.0 µM,6.05%
same,growth inhibition,[9]; at 1.2 µM,-8%
same,growth inhibition,[9]; at 3.7 µM,1%
same,growth inhibition,[9]; at 11.0 µM,8%
same,growth inhibition,[9]; at 33.0 µM,43%
same,growth inhibition,[9]; at 100.0 µM,80% (active)
same,growth inhibition,[10]; [17],17%
same,growth inhibition,[10]; [18],17%
same,growth inhibition,[10]; at 50.0 µM,31.1%
same,growth inhibition,[11]; at 1.2 µM,-14%
same,growth inhibition,[11]; at 3.7 µM,-20%
same,growth inhibition,[11]; [17],6%
same,growth inhibition,[11]; at 11.0 µM,-3%
same,growth inhibition,[11]; at 33.0 µM,20%
same,growth inhibition,[11]; [18],6%
same,growth inhibition,[11]; at 50.0 µM,0.7%
same,growth inhibition,[11]; at 100.0 µM,59%
same,growth inhibition,[12]; at 1.2 µM,-2%
same,growth inhibition,[12]; at 3.7 µM,1%
same,growth inhibition,[12]; at 11.0 µM,3%
same,growth inhibition,[12]; at 33.0 µM,13%
same,growth inhibition,[12]; at 100.0 µM,32%
same,growth inhibition,[13]; at 1.2 µM,-1%
same,growth inhibition,[13]; at 3.7 µM,-2%
same,growth inhibition,[13]; at 11.0 µM,1%
same,growth inhibition,[13]; at 33.0 µM,28%
same,growth inhibition,[13]; at 100.0 µM,55%
same,growth inhibition,[14]; at 1.2 µM,0%
same,growth inhibition,[14]; at 3.7 µM,4%
same,growth inhibition,[14]; at 11.0 µM,17%
same,growth inhibition,[14]; at 33.0 µM,40%
same,growth inhibition,[14]; at 100.0 µM,64%
same,growth inhibition,[15]; [17],27%
same,growth inhibition,[15]; [18],27%
same,growth inhibition,[15]; at 50.0 µM,73.5% (active)
same,growth inhibition,[16]; at 1.2 µM,-18%
same,growth inhibition,[16]; at 3.7 µM,-5%
same,growth inhibition,[16]; at 11.0 µM,5%
same,growth inhibition,[16]; at 33.0 µM,19%
same,growth inhibition,[16]; at 100.0 µM,51%
